From the antibiotic and cytotoxicity screens of Wong et al. (2023) come the findings set out here.

Out of some 39,000 compounds screened, about 1,500 (3.8%) were called active. The entries come from a sample that favours actives as a whole.

This experiment relates to HSkMC (human skeletal muscle cells). The experiment in a line: cytotoxicity call (relative viability < 0.9). The following applies: 10 µM.
As for `C[C@@H]1CCCCO[C@H](CN(C)C(=O)Cc2ccccc2)[C@H](C)CN([C@@H](C)CO)C(=O)c2cc(NS(=O)(=O)c3cccs3)ccc2O1`, the cytotoxicity call is “inactive”.

As to `C[C@@H]1CCCCO[C@@H](CN(C)Cc2ccc(C(F)(F)F)cc2)[C@@H](C)CN([C@@H](C)CO)C(=O)c2cc(NC(=O)Nc3ccc(C(F)(F)F)cc3)ccc2O1`, the cytotoxicity call was “active”.

`Cn1c(CN)nc2ccccc2c1=O`: the cytotoxicity call is “inactive”.

Take `C[C@H](CO)N1C[C@H](C)[C@H](CN(C)C(=O)Nc2ccc(F)cc2)Oc2ccc(NC(=O)Cn3cnnn3)cc2C1=O`: the cytotoxicity call was “inactive”.

Turning to `C[C@H]1CN([C@@H](C)CO)C(=O)Cc2cc(NS(=O)(=O)c3ccccc3)ccc2O[C@@H]1CN(C)Cc1ccc(Cl)c(Cl)c1`, the cytotoxicity call was “inactive”.

Turning to `CN(C)C(=O)c1ccc(-c2cccc(-c3nc(C(=O)NCc4ccccc4)cc4c3[C@H](CCO)N([S@@](=O)C(C)(C)C)C4)c2)cc1`, the cytotoxicity call was “inactive”.

`C[C@@H]1CCCCO[C@H](CN(C)S(=O)(=O)c2cccs2)[C@H](C)CN([C@@H](C)CO)C(=O)c2cc(NC(=O)Nc3ccc(C(F)(F)F)cc3)ccc2O1`: the cytotoxicity call was “active”.

As for `COCC#Cc1ccc2c(c1)O[C@H](CN(C)C(=O)c1ccccc1)[C@@H](C)CN([C@@H](C)CO)S2(=O)=O`, the cytotoxicity call was “inactive”.

As for `C[C@@H]1CN([C@@H](C)CO)C(=O)c2cc(NS(=O)(=O)c3ccc(F)cc3)ccc2O[C@@H]1CN(C)Cc1ccc(Oc2ccccc2)cc1`, the cytotoxicity call is “active”.

Turning to `CCCNC(=O)C[C@@H]1CC[C@H]2[C@H](COc3ccc(NS(=O)(=O)c4ccccc4C)cc3C(=O)N2C)O1`, the cytotoxicity call was “inactive”.

As to `c1ccc2c(c1)[nH]c1ncccc12`, the cytotoxicity call is “inactive”.

As for `C[C@H](CO)N1C[C@H](C)[C@H](CN(C)Cc2ccc(Oc3ccccc3)cc2)Oc2ccc(NC(=O)C3CCCCC3)cc2C1=O`, the cytotoxicity call is “inactive”.

As for `COc1ccc(CN(C)C[C@H]2OCCCC[C@@H](C)Oc3ccc(NC(=O)Nc4ccccc4)cc3C(=O)N([C@H](C)CO)C[C@H]2C)cc1`, the cytotoxicity call is “active”.

On to `CC(C)NC(=O)Nc1ccc2c(c1)C(=O)N([C@H](C)CO)C[C@H](C)[C@@H](CN(C)S(=O)(=O)c1ccccc1)O2`, for which the cytotoxicity call is “inactive”.

`Cc1cc(C(=O)Nc2cccc3c2O[C@H](CN(C)Cc2ccncc2)[C@H](C)CN([C@H](C)CO)C3=O)n(C)n1`: the cytotoxicity call is “inactive”.

On to `C[C@@H]1CN([C@@H](C)CO)C(=O)c2cc(NS(=O)(=O)c3ccc(Cl)cc3)ccc2O[C@@H](C)CCCCO[C@H]1CN(C)C(=O)Cc1ccccc1`, for which the cytotoxicity call was “inactive”.

`C[C@@H]1CN([C@@H](C)CO)C(=O)c2cc(NS(C)(=O)=O)ccc2O[C@H]1CN(C)Cc1ccc(C(=O)Nc2ccccc2N)cc1`: the cytotoxicity call was “inactive”.

`C[C@H](CO)N1C[C@H](C)[C@H](CN(C)Cc2ccccc2)OCCCC[C@H](C)Oc2ccc(NC(=O)Nc3cccc4ccccc34)cc2C1=O`: the cytotoxicity call is “inactive”.

Turning to `COc1ccc(S(=O)(=O)N(C)C[C@@H]2Oc3ccc(NC(=O)CCCN(C)C)cc3CC(=O)N([C@@H](C)CO)C[C@@H]2C)cc1`, the cytotoxicity call was “inactive”.

For the compound `CC(C)NC(=O)Nc1ccc2c(c1)C(=O)N([C@@H](C)CO)C[C@@H](C)[C@H](CN(C)S(=O)(=O)c1cn(C)cn1)O2`, the cytotoxicity call is “inactive”.

On to `CC(C)NC(=O)N(C)C[C@H]1Oc2c(NS(=O)(=O)c3ccc(Cl)cc3)cccc2C(=O)N([C@H](C)CO)C[C@@H]1C`, for which the cytotoxicity call was “inactive”.

Turning to `C[C@@H]1CN([C@@H](C)CO)C(=O)c2cc(NC(=O)CCCN(C)C)ccc2O[C@@H](C)CCCCO[C@H]1CN(C)CC1CCCCC1`, the cytotoxicity call was “inactive”.

Turning to `C[C@@H]1CCCCO[C@@H](CN(C)C(=O)Cc2ccccc2)[C@@H](C)CN([C@H](C)CO)C(=O)c2cc(NC(=O)Cc3ccccc3)ccc2O1`, the cytotoxicity call was “inactive”.

`CC(C)c1c(O)ccc2c1CCC1C(C)(C)C(=O)CCC21C` (stereo unspecified): the cytotoxicity call was “inactive”.

Regarding `CCN(CCO)C(=O)C1CN(C(C)=O)C1`, the cytotoxicity call is “inactive”.

In the case of `C[C@@H]1CCCCO[C@H](CN(C)C(=O)CCC(F)(F)F)[C@H](C)CN([C@@H](C)CO)C(=O)c2cc(NS(=O)(=O)c3ccc(Cl)cc3)ccc2O1`, the cytotoxicity call is “inactive”.

As to `CO[C@H]1CN(C)C(=O)c2cc(NS(=O)(=O)c3cn(C)cn3)ccc2OC[C@H](C)N(Cc2cccc(F)c2)C[C@@H]1C`, the cytotoxicity call is “inactive”.

`C[C@H]1CN([C@@H](C)CO)C(=O)c2cc(C#Cc3ccncc3)cnc2O[C@@H]1CN(C)S(=O)(=O)c1ccccc1F`: the cytotoxicity call is “inactive”.

With `CO[C@@H]1CN(C)C(=O)c2cc(NS(=O)(=O)c3ccccc3)ccc2OC[C@@H](C)N(C(=O)NC(C)C)C[C@H]1C`, the cytotoxicity call is “inactive”.

Regarding `C[C@H]1CN([C@@H](C)CO)C(=O)Cc2cc(NC(=O)Cn3cnnn3)ccc2O[C@@H]1CN(C)C(=O)NC1CCCCC1`, the cytotoxicity call was “inactive”.

As for `C=CCOC(=O)[C@H]1[C@@H]2C(=O)O[C@@H](c3ccccc3)[C@@H](c3ccccc3)N2[C@@H](c2ccc(OCCOC(=O)[C@H]3C[C@H]4C(=O)N[C@@H](Cc5ccccc5)C(=O)N4[C@H]3c3cccc(OCCO)c3)cc2)[C@]12C(=O)Nc1ccccc12`, the cytotoxicity call was “inactive”.

Turning to `Cc1noc(C)c1S(=O)(=O)Nc1ccc2c(c1)C(=O)N([C@H](C)CO)C[C@H](C)[C@@H](CN(C)S(=O)(=O)c1ccccc1)O2`, the cytotoxicity call was “inactive”.

Consider `O=c1[nH]cc(/N=C/c2ccncc2)c(=O)[nH]1`, for which the cytotoxicity call is “inactive”.

In the case of `O=C(CCCl)NCCc1ccccc1`, the cytotoxicity call is “inactive”.

`C[C@@H]1CN([C@@H](C)CO)C(=O)Cc2cc(NC(=O)Nc3ccc(F)cc3)ccc2O[C@H]1CN(C)C(=O)Nc1ccc(C(F)(F)F)cc1`: the cytotoxicity call was “inactive”.

As to `C[C@H](O)C#Cc1ccc2c(c1)O[C@H](CN(C)C(=O)Nc1ccccc1)[C@@H](C)CN([C@@H](C)CO)S2(=O)=O`, the cytotoxicity call was “inactive”.

For `C[C@@H]1CN([C@H](C)CO)C(=O)Cc2cc(NC(=O)Nc3ccccc3)ccc2O[C@H]1CN(C)Cc1ccc(C(F)(F)F)cc1`, the cytotoxicity call was “active”.

With `C=CC[C@@H](CC(=O)N(CCO)Cc1ccccc1)C(=O)N[C@@H](COC(=O)[C@@H](CC=C)Cc1ccc(F)cc1)Cc1c[nH]c2ccccc12`, the cytotoxicity call was “active”.

In the case of `C[C@H](CO)N1C[C@H](C)[C@@H](CN(C)Cc2ccc(Oc3ccccc3)cc2)Oc2ccc(NC(=O)Nc3ccc4c(c3)OCO4)cc2CC1=O`, the cytotoxicity call is “active”.

`C[C@H]1CN([C@@H](C)CO)S(=O)(=O)c2ccc(C#Cc3ccncc3)cc2O[C@H]1CN(C)S(=O)(=O)c1ccc(F)cc1`: the cytotoxicity call is “inactive”.

Consider `CCNC(=O)c1cc2c(c(-c3cccc(-c4cc5ccccc5o4)c3)n1)[C@@H](CCO)N(C(=O)NC(C)C)C2`, for which the cytotoxicity call was “inactive”.

As for `COC(=O)[C@@H](N)c1cccc(OC)c1`, the cytotoxicity call was “inactive”.

For the compound `Cc1ccc(-c2ccc3c(c2)O[C@H](CN(C)C(=O)Nc2ccc(C(F)(F)F)cc2)[C@@H](C)CN([C@@H](C)CO)S3(=O)=O)cc1`, the cytotoxicity call was “active”.

In the case of `C[C@@H]1CN([C@@H](C)CO)S(=O)(=O)c2ccc(-c3cncnc3)cc2O[C@@H]1CN(C)C(=O)Cc1cccnc1`, the cytotoxicity call is “inactive”.

As to `C[C@@H]1CCCCO[C@@H](CN(C)Cc2ccc(C(F)(F)F)cc2)[C@@H](C)CN([C@H](C)CO)C(=O)c2cc(NS(=O)(=O)c3ccc(Cl)cc3)ccc2O1`, the cytotoxicity call is “inactive”.

Consider `C[C@H]1CCCCO[C@H](CN(C)C(=O)Cc2ccccc2)[C@@H](C)CN([C@@H](C)CO)C(=O)c2cc(NC(=O)Nc3ccccc3)ccc2O1`, for which the cytotoxicity call is “inactive”.

In the case of `N#C[C@@H]1[C@H](c2ccc(C#Cc3ccccn3)cc2)[C@@H](CO)N1C(=O)CN1CCOCC1`, the cytotoxicity call is “inactive”.

In the case of `COc1ccc2c3c([nH]c2c1)[C@@H](CO)N(C[C@]13CCN(CC1)C(=O)Nc1ccccc1)C(=O)Nc1ccc(cc1)F`, the cytotoxicity call was “inactive”.

With `COC(=O)C1=C(C)NC(C)=C(C(=O)OCCCN2CCC(c3ccccc3)(c3ccccc3)CC2)[C@H]1c1cccc([N+](=O)[O-])c1`, the cytotoxicity call is “active”.

For the compound `C[C@H](CO)N1C[C@H](C)[C@@H](CN(C)Cc2ccc(Cl)c(Cl)c2)Oc2c(NC(=O)Nc3ccc(F)cc3)cccc2C1=O`, the cytotoxicity call was “active”.

For the compound `C[C@H]1CN([C@@H](C)CO)C(=O)c2cc(NC(=O)Nc3ccccc3)ccc2O[C@H]1CN(C)Cc1ccc(Oc2ccccc2)cc1`, the cytotoxicity call is “inactive”.

In the case of `COc1ccc(-c2cnc3c(c2)C(=O)N([C@H](C)CO)C[C@H](C)[C@H](CN(C)S(=O)(=O)c2ccc(F)cc2)O3)cc1`, the cytotoxicity call was “inactive”.

For `O=C(NO)c1cn(-c2cccc(C(=O)N3CCC4(CC3)C(=O)NCN4c3ccccc3)c2)nn1`, the cytotoxicity call was “active”.

For `Cn1c2c(c(=S)[nH]c1=O)CCC2`, the cytotoxicity call is “inactive”.

As for `CC(C)[Si](C#C[Si](C(C)C)(C(C)C)C(C)C)(O[C@H](C)c1cn([C@H](C)c2ccccc2)nn1)C(C)C`, the cytotoxicity call is “inactive”.

Turning to `C[C@@H]1CCCCO[C@@H](CN(C)Cc2ccccc2)[C@H](C)CN([C@@H](C)CO)C(=O)c2cc(NC(=O)Nc3ccc(C(F)(F)F)cc3)ccc2O1`, the cytotoxicity call was “inactive”.

As for `O=C(C[C@@H]1C[C@@H]2c3cc(NS(=O)(=O)c4ccccc4)ccc3O[C@@H]2[C@H](CO)O1)NCC(F)(F)F`, the cytotoxicity call was “inactive”.

In the case of `COc1ccc(S(=O)(=O)Nc2ccc3c(c2)OC[C@@H](C)N(C)C[C@@H](C)[C@H](OC)CN(C)C3=O)cc1`, the cytotoxicity call is “inactive”.

Take `C[N+](C)(C)CCCC[C@@H]1NC(=O)[C@@H]2C[C@H](C(=O)NCc3ccc(F)cc3)[C@H](c3cccc(OCCO)c3)N2C1=O`: the cytotoxicity call is “inactive”.

On to `C[C@H](CO)N1C[C@H](C)[C@@H](CN(C)Cc2ccc(Cl)c(Cl)c2)Oc2ccc(NS(=O)(=O)c3ccccc3)cc2CC1=O`, for which the cytotoxicity call is “inactive”.

For `CCOC(=O)CN1CCN(C=O)CC1`, the cytotoxicity call is “inactive”.

For `C[C@@H]1CN([C@@H](C)CO)C(=O)Cc2cc(NC(=O)Nc3ccc(C(F)(F)F)cc3)ccc2O[C@@H]1CN(C)S(=O)(=O)c1ccc(Cl)cc1`, the cytotoxicity call was “active”.

With `Nc1nc(=O)c2nc(C(=O)O)cnc2[nH]1`, the cytotoxicity call was “inactive”.

`C[C@@H]1CN([C@H](C)CO)S(=O)(=O)c2ccc(C#Cc3ccncc3)cc2O[C@H]1CN(C)C(=O)C1CCOCC1`: the cytotoxicity call is “inactive”.

As to `COC(=O)CSc1nc(=O)c(C)n[nH]1`, the cytotoxicity call is “inactive”.

For `O=C(NCCO)c1cc2ccccc2oc1=O`, the cytotoxicity call was “inactive”.

Consider `COC(=O)C[C@H]1C=C[C@H](N)[C@H](CO)O1`, for which the cytotoxicity call was “inactive”.

Turning to `C[C@@H]1CCCCO[C@@H](CN(C)S(=O)(=O)c2ccc(F)cc2)[C@@H](C)CN([C@@H](C)CO)C(=O)c2cc(NS(C)(=O)=O)ccc2O1`, the cytotoxicity call is “inactive”.
